According to PubChem BioAssay AID488862 (Broad Institute, 2010):
The whole screen tested about 340,000 compounds, of which about 1,200 (0.35%) were called active. Only a selection was taken, and actives are over-represented in it overall. A number with no mark means an inactive call. Rule as the data show it: active = inhibition above about 52%; inactive = the rest.

Assay: inhibition of PrP 5' UTR reporter expression (AID 488862); also: 0 = median of the neutral control wells
Conditions: cell-based PrP 5' UTR mRNA reporter, plate reader; stronger effect = higher value; concentration not given here

Structure (SMILES)	inhibition
CCOC(=O)c1cnc(-n2nc(C)cc2C)nc1NNc1cc(C)nc(-c2ccccc2)n1	33.9%
O=C(C1=C[C@H](c2coc3ccccc3c2=O)C[C@H](OCc2ccc(CO)cc2)O1)N1CCN(Cc2ccccc2)CC1	81.9% (active)
Cc1ccc(S(=O)(=O)NCCSc2ccccc2)cc1[N+](=O)[O-]	-22.1%
CC(C)CN1CC(C)C(=O)N(c2ccccc2)C1=S (stereo unspecified)	-12.4%
Cc1cccc([C@H]2[C@@H]3C=CC[C@@H](C)[C@@H]3C(=O)N2Cc2ccccc2)c1	-11.5%
CN(C)CCN(C(=O)C1CCCCC1)c1nc2cc3c(cc2s1)OCO3	-8.29%
O=C(c1ccc(Cl)nc1)N1CCN(S(=O)(=O)c2ccc3c(c2)OCCO3)CC1	-18.9%
CCCn1nc(NS(=O)(=O)c2ccccc2)c2cc3cc(C)ccc3nc21	-7.37%
CCOC(=O)C1=C(N)N(c2ccc(C)cc2)C2=C(C(=O)CCC2)C1c1cccs1 (stereo unspecified)	-23.6%
OCC1(Cc2ccccc2)CCN(Cc2cc3ccccc3o2)CC1	74.7% (active)
CC(=O)Nc1ccc(NC(=O)CSc2nnc(COc3ccccc3C)n2CC2CCCO2)cc1 (stereo unspecified)	-3.51%
C/C(=N\NC(=O)c1cc2c(s1)CCC(C)C2)c1cccnc1 (stereo unspecified)	55.4% (active)
Cc1cc(NC(=O)/C=C/C(=O)N(CC(=O)NC2CCCC2)c2ccc(F)cc2)no1	53.2% (active)
CC1Cc2ccccc2N1C(=O)c1cc2sccc2n1Cc1ccccc1 (stereo unspecified)	59.8% (active)
CC(C)(C)C1CCc2c(sc3nc(SCC(N)=O)nc(N)c23)C1 (stereo unspecified)	67.4% (active)
O=C(COC(=O)c1ncc(Cl)c(Cl)c1Cl)NCc1cccs1	-15.5%
Cc1nc(N=C(N)N)nc2c(C)cccc12	-22.8%
CC(C)(C)c1ccc(OC(=O)N2CCCCC2)cc1	-72.8%
Clc1ccc2nc3c(c(-c4ccccc4)c2c1)CNCC3	-16%
O=C(c1cc2ccccc2o1)N1CCN(Cc2ccccc2)CC1	-15%
Nc1nc(SCC(=O)NCCN2CCOCC2)nc2sc3c(c12)CCC3	-29.6%

Structure (SMILES)	inhibition
COc1ccc(-c2nc(-c3ccccc3)no2)c(OC)c1	66.6% (active)
COCCNc1cc(-c2ccccc2)nc2cc(-c3cccc(F)c3)nn12	59.6% (active)
COc1ccc(NS(=O)(=O)c2ccc(N3CCOCC3)c(NC(=O)/C=C/C(=O)O)c2)cc1	-1.46%
Cc1ccc(C(=O)N/C(=C\c2ccc(F)cc2)C(=O)NCCN2CCOCC2)cc1	-18.5%
Cc1cc(O)c(C(=O)/C=C/c2c(F)c(F)c(F)c(F)c2F)c(=O)o1	8.81%
CN=C1SC(C(=O)O)CC(=O)N1C (stereo unspecified)	-12.6%
Cn1c(Nc2ccccc2)cc(=O)n(C)c1=O	-38.1%
Cc1cc(NC(=O)/C=C/C(=O)N(c2ccccc2C)C(C(=O)NC2CCCC2)c2ccc(F)cc2)no1 (stereo unspecified)	-18%
COc1ccc(C(=O)Nc2cccc(NC(=O)c3ccc(OC)cc3OC)n2)c(OC)c1	-7.03%
O=C(NC(=S)Nc1ccc(Cl)cc1Cl)C1CC1	-42.6%
CCOc1ccc(C(=O)CCC(=O)NC2=NCCS2)cc1	-27.4%
O=C(Nc1ccc([N+](=O)[O-])cc1)OCCc1ccccn1	-55.9%
CN(C)C(=O)c1cc(Br)ccc1Cl	-23.2%
CCC(=O)c1cn(CCOc2ccccc2OC)c2ccccc12	-20.1%
CN1CCN(c2ccc([N+](=O)[O-])c(Sc3nc4ccccc4[nH]3)c2)CC1	-6.9%
Cc1nn2cc(-c3ccc(Cl)cc3)cnc2c1Br	-42%
Cn1c(Cc2cccs2)nnc1SCC(=O)Nc1ccccc1	-26.4%
C=CCn1c(C)cc(C2=NNC(=NCC)SC2)c1C	93.9% (active)
CC(C)(C)c1ccc(OC2=CS(=O)(=O)c3ccccc32)cc1	-61.3%
COc1ccc(CCNC(=O)C2CCCN2C(=O)Nc2ccccc2)cc1OC (stereo unspecified)	-48%
